{"source": "ChEMBL document CHEMBL3988442", "about": "“University of Dundee, Small-Polar-MMV Screening Library” (2021)", "note": "The campaign covered roughly 48,000 compounds. About 13,000 (27%) showed an effect of 50% or more. Some of the results follow."}
{"system": "Wolbachia pipientis", "test": "Anti-Wolbachia Cell-Based Screen", "assay_type": "functional", "design": "scale not given: in the data most compounds retested in dose-response had high values", "conditions": "5 µM", "units": {"Percent Effect": "%"}}
{"smiles": "CCNC(=O)[C@@H]1C[C@H](N)CN1C1CCN(c2ccccc2OC)CC1", "Percent Effect": -4.243}
{"smiles": "Cc1ncc(C(=O)N2CC(C(=O)N3CCCCCC3)C2)c(C)n1", "Percent Effect": 132.1}
{"smiles": "CC(c1cc(O)nc(NC2CCCC2)n1)n1ncc2ccccc2c1=O", "note": "(stereo not drawn)", "Percent Effect": 143.5}
{"smiles": "CC(=O)N1CCC(n2ccc(-c3cnc(NCC(C)C)nc3)n2)CC1", "Percent Effect": 75.49}
{"smiles": "CCN(CC)CC(=O)N1CCCCC1c1nc(C)cs1", "note": "(stereo not drawn)", "Percent Effect": 131.2}
{"smiles": "OCCC1CN(c2ncnc3[nH]cnc23)CCN1Cc1ccccc1", "note": "(stereo not drawn)", "Percent Effect": -15.48}
{"smiles": "Cn1cc(CN2CCOCC3(C2)CN(c2ccccc2)C(=O)CO3)cn1.O=C(O)C(F)(F)F", "note": "(stereo not drawn)", "Percent Effect": -5.421}
{"smiles": "Cc1cc(CN2CCc3nc(C(C)C)nc(O)c3CC2)c(C)s1", "Percent Effect": 120.7}
{"smiles": "CN(CCCOc1ccccc1)Cc1nc2c(cnn2C)c(=O)[nH]1", "Percent Effect": 105}
{"smiles": "CC(C)(C)c1cnc(CN2CCC(c3ccnn3CCO)CC2)o1", "Percent Effect": -7.147}
{"smiles": "Cn1cc(N)c(-c2nnc3n2CCCC3)n1", "Percent Effect": 140.1}
{"smiles": "CNC(=O)c1ccc(-n2c(COCC(=O)O)nc3c(C)cccc32)o1", "Percent Effect": -7.772}
{"smiles": "CC(C)(C)OC(=O)NCC1CCCCN1Cc1cccc(C(N)=O)c1", "note": "(stereo not drawn)", "Percent Effect": -2.516}
{"smiles": "CCOc1ncccc1CNc1cc(COC)ncn1", "Percent Effect": -5.284}
{"smiles": "Cc1cc(C(=O)N2CCN(Cn3cc(Cl)cn3)CC2)on1", "Percent Effect": 0.1609}
{"smiles": "Cc1nc[nH]c1CN1CCCC(CNC(=O)c2ccncn2)C1", "note": "(stereo not drawn)", "Percent Effect": -3.697}
{"smiles": "Cc1cnc(C)c(N2C[C@H]3OC(=O)N(C4CCCC4)[C@H]3C2)n1", "Percent Effect": 94.65}
{"smiles": "Cc1ccc(N2CCC3(CCN(C(=O)C4CCOC4)CC3)CC2)nn1", "note": "(stereo not drawn)", "Percent Effect": -12.92}
{"smiles": "COc1ccc(C(O)CN2CC(n3cc(C)cn3)C2)cc1", "note": "(stereo not drawn)", "Percent Effect": -26.31}
{"smiles": "CC(=O)c1cc(Br)cc(F)c1OCC(=O)NC(C)C", "Percent Effect": 60.24}
{"smiles": "COCc1nnc(-c2cccc(C(=O)N(C(C)C)C3CCC3)c2)o1", "Percent Effect": 24.51}
{"smiles": "O=C(Nc1ccccc1)N1C[C@@H]2OCCN(C(=O)c3ccco3)[C@@H]2C1", "Percent Effect": 7.532}
{"smiles": "CCC(C)N(C)S(=O)(=O)c1ccc(CCNC(C)=O)s1", "note": "(stereo not drawn)", "Percent Effect": 12.12}
{"smiles": "O=C(NC1CC1)N1CCn2c(Cn3cccn3)cnc2C1.O=C(O)C(F)(F)F", "Percent Effect": 5.205}
{"smiles": "CCOc1cc(C(=O)N2CCCC(c3nc(C)c(C)s3)C2)ccn1", "note": "(stereo not drawn)", "Percent Effect": 118.9}
{"smiles": "COc1cccc([C@H]2CN(C(C)=O)[C@@H]3CCN(Cc4ccsc4)C[C@H]23)c1.Cl", "Percent Effect": 57.96}
{"smiles": "CCc1ccsc1C(=O)N1CCN(CC(C)O)CC1", "note": "(stereo not drawn)", "Percent Effect": 130.8}
{"smiles": "Cc1nc[nH]c1-c1nccn1CCN1CCCOC1=O", "Percent Effect": 97.83}
{"smiles": "Cc1nc(N2CCC3(CCCNC3=O)C2)nc2c1CCCC2", "note": "(stereo not drawn)", "Percent Effect": 1.379}
{"smiles": "c1ccc(-c2nnc([C@H]3CCN(C4CCC4)C3)o2)cc1", "Percent Effect": -5.137}
{"smiles": "Cn1ncc2c1C(COCC1CC1)CN(C(=O)c1ccoc1)C2", "note": "(stereo not drawn)", "Percent Effect": 107.9}
{"smiles": "O=C(Cc1csc(N2CCNC2=O)n1)NC(c1ccccc1)C1CC1", "note": "(stereo not drawn)", "Percent Effect": -8.956}
{"smiles": "COc1ccc(OCC2CCCN(c3nc(CO)cs3)C2)cc1", "note": "(stereo not drawn)", "Percent Effect": 99.62}
{"smiles": "CCOc1ccc(CN2C(=O)CC(C)(C(C)C)C2=O)nc1", "note": "(stereo not drawn)", "Percent Effect": -23.31}
{"smiles": "O=C(NCC1(CO)CC1)c1ccccc1F", "Percent Effect": -18.48}
{"smiles": "CC(C)N(C)Cc1noc2c1CN(C(=O)c1ccsc1)CC2", "Percent Effect": 5.959}
{"smiles": "CN(Cc1noc(C2CC2)n1)CC1CCN(CCO)CC1", "Percent Effect": 15.04}
{"smiles": "Cc1noc(C2CCN(C(=O)c3c(C)noc3C)CC2)n1", "Percent Effect": -1.195}
{"smiles": "COC(=O)c1ccc(S(=O)(=O)N2CCC(Oc3cccnn3)CC2)cc1", "Percent Effect": -19.83}
{"smiles": "CC(=O)N1CCN(Cc2csc(-c3cnn(C)c3)n2)CC1", "Percent Effect": -2.698}
{"smiles": "CCOc1ccc(CNC(C)c2cccc(S(=O)(=O)NC)c2)cc1", "note": "(stereo not drawn)", "Percent Effect": 0.3734}
{"smiles": "CCNC(=O)C1CCCN(C(=O)Nc2cc(C#N)ccc2OCC)C1", "note": "(stereo not drawn)", "Percent Effect": 2.708}
{"smiles": "CN(C)C(=O)NCC1CC2(CO1)CN(c1nncs1)C2", "note": "(stereo not drawn)", "Percent Effect": 109.2}
{"smiles": "Oc1ccccc1CN1CCCCCC1c1cccs1", "note": "(stereo not drawn)", "Percent Effect": 93}
{"smiles": "Cc1ncsc1-c1nnc(C2CCN(Cc3ccc(F)cc3)CC2)o1", "Percent Effect": -4.23}
{"smiles": "CN1CCN(C(=O)[C@@H]2CCO[C@@H]3CCN(c4ncccn4)C[C@@H]32)CC1", "Percent Effect": -8.422}
{"smiles": "Cc1ccc(-c2csc3c(=O)[nH]c(N4CCCC(C(N)=O)C4)nc23)cc1", "note": "(stereo not drawn)", "Percent Effect": 13.87}
{"smiles": "Cc1cccc(CNC(=O)C2CCC(=O)N(Cc3ccccc3F)C2)n1", "note": "(stereo not drawn)", "Percent Effect": -24.63}
{"smiles": "Cn1cc(NC(=O)NCc2ccoc2)ccc1=O", "Percent Effect": 13.17}
{"smiles": "COCC(=O)N1CC[C@@H]2CN(Cc3ccccc3)S(=O)(=O)[C@@H]2CC1", "Percent Effect": -9.3}
{"smiles": "O=C(Cn1ccc2ccccc21)NCc1cc(N2CCOCC2)ncn1", "Percent Effect": -2.844}
{"smiles": "CCN1CCn2c(C)cnc2C12CCN(C(=O)COC)CC2.O=C(O)C(F)(F)F.O=C(O)C(F)(F)F", "Percent Effect": 77.99}
{"smiles": "CN(C)CC(=O)N1Cc2cc(-c3cc[nH]n3)ccc2C1c1cnco1", "note": "(stereo not drawn)", "Percent Effect": -12.12}
{"smiles": "O=C(CN1CCOC1=O)N1CCC2(CCc3ccccc32)CC1", "Percent Effect": -4.229}
{"smiles": "CC(C)c1cnc(CNc2c(F)cccc2-n2cccn2)o1", "Percent Effect": 11.31}
{"smiles": "CCN(CC)C(=O)Cn1ccc2cc(NC(=O)C3CCCO3)ccc21", "note": "(stereo not drawn)", "Percent Effect": -12.1}
{"smiles": "CC(C)OCc1ccc(CNc2cncc(-n3cccn3)n2)cc1", "Percent Effect": 123.9}
{"smiles": "O=C(NCc1cc[nH]n1)NCC(c1ccc(F)cc1)N1CCOCC1", "note": "(stereo not drawn)", "Percent Effect": 5.34}
{"smiles": "COCCN1C(=O)[C@]2(CC[C@@H]3CN(C(=O)NCC(C)C)C[C@@H]32)N=C1C", "Percent Effect": -10.16}
{"smiles": "Cn1cccc1C(=O)N1CCCCC12CC(=O)N(c1cccnc1)C2.O=C(O)C(F)(F)F", "note": "(stereo not drawn)", "Percent Effect": -1.407}
{"smiles": "Cc1nn(C(C)C)c(C)c1NC(=O)c1ccncc1", "Percent Effect": 7.79}
{"smiles": "COCC(=O)N1CCc2nc(NC(C)C)nc(NC(C)C)c2CC1", "Percent Effect": 95.04}
{"smiles": "CC(C)c1cc(NCC(O)c2ccc(F)cc2)n2nccc2n1", "note": "(stereo not drawn)", "Percent Effect": -15.19}
{"smiles": "Cc1nc(C2CCN(C(=O)c3cscn3)CC2)c2sccn12", "Percent Effect": 123.8}
{"smiles": "O=C(c1ncn2c1CNS(=O)(=O)c1ccccc1-2)N1CC=CC1", "Percent Effect": -15.18}
{"smiles": "Cl.O=C(c1ccnc(C2CCNCC2)c1)N1CCCC1", "Percent Effect": 87.63}
{"smiles": "CCC(C)Nc1ccc(-c2nc(-c3cccc(OC)c3OC)no2)cn1", "note": "(stereo not drawn)", "Percent Effect": 24.9}
{"smiles": "COc1c(CNCc2ccc(CS(C)(=O)=O)cc2)c(C)nn1C", "Percent Effect": 148.4}
{"smiles": "CCN(CC)c1ccc(CNC(=O)c2cnccn2)cn1", "Percent Effect": 2.528}
{"smiles": "COCCN1CC[C@@H]2O[C@H](COCc3csc(C)n3)CC[C@@H]21.O=C(O)C(F)(F)F", "Percent Effect": 5.526}
{"smiles": "Cc1cc(CS(=O)(=O)NCC2CCCCC2)on1", "Percent Effect": -6.001}
{"smiles": "Cc1nc(CN2CCCn3cnc(COCC4CC4)c3C2)cs1.O=C(O)C(F)(F)F", "Percent Effect": -1.787}
{"smiles": "CCOc1ccc(C(=O)N2CCC(Oc3ccccc3)(C(=O)O)CC2)o1", "Percent Effect": -0.9818}
{"smiles": "CNC(=O)[C@@H]1C[C@H](N)CN1S(=O)(=O)c1cc(Cl)cc(Cl)c1O", "Percent Effect": -28.57}
{"smiles": "O=C(N1CCOCC1)N1CCC(Nc2ccncn2)CC1", "Percent Effect": 6.366}
{"smiles": "CN(C)c1ncccc1C(=O)N1CCCN(c2cccnn2)CC1", "Percent Effect": -6.134}
{"smiles": "O=C(Nc1ccc(Cl)cn1)C1CCCN(Cc2ccccn2)C1", "note": "(stereo not drawn)", "Percent Effect": 22.45}
{"smiles": "COc1ccc(OCc2cc(C(=O)N3CCOCC3)n[nH]2)c(Cl)c1", "Percent Effect": -1.083}
{"smiles": "Cc1nc(C2CCCN2C(=O)CCOCc2ccccc2)no1", "note": "(stereo not drawn)", "Percent Effect": 99.19}
{"smiles": "O=C(Nc1ccccc1)N1CCn2c(nnc2C2CCCN2)C1", "note": "(stereo not drawn)", "Percent Effect": 106.2}
{"smiles": "COCCN1CCN(c2nc(O)cc(Cc3ccccc3F)n2)CC1", "Percent Effect": 126.9}
{"smiles": "COc1nc2c(cc1C(=O)N1CCCOC(CN3CCCC3)C1)CCC2", "note": "(stereo not drawn)", "Percent Effect": -1.335}
{"smiles": "CCN(CC)C(C)CNC(=O)c1cccnc1Oc1cccnc1", "note": "(stereo not drawn)", "Percent Effect": -104.8}
{"smiles": "O=C(Nc1cccc2c1CCCC2)C1CCCN1c1nccs1", "note": "(stereo not drawn)", "Percent Effect": 15.72}
{"smiles": "Cc1cncc(C2CCCN(Cc3ccncc3)C2)n1", "note": "(stereo not drawn)", "Percent Effect": 93.31}
{"smiles": "CC(C)CCN1CC2(CCCN(C(=O)c3cscn3)C2)CCC1=O", "note": "(stereo not drawn)", "Percent Effect": -17.51}
{"smiles": "Cc1cc(S(=O)(=O)N2CCC(S(C)(=O)=O)CC2)ccc1F", "Percent Effect": -10.45}
{"smiles": "CC(C)Oc1cccc(C(=O)C2CCCN(C(=O)c3ccccn3)C2)c1", "note": "(stereo not drawn)", "Percent Effect": -12.09}
{"smiles": "O=C(NC1CC1)N1CCC2(CC1)CC(N1CCOCC1)c1ccccc12.O=C(O)C(F)(F)F", "note": "(stereo not drawn)", "Percent Effect": 2.797}
{"smiles": "Cc1ccc(CN2CCOC3(CCCN(c4cccc(F)c4)C3)C2)o1.O=C(O)C(F)(F)F.O=C(O)C(F)(F)F", "note": "(stereo not drawn)", "Percent Effect": -11.31}
{"smiles": "CC(=O)N1Cc2nccn2CC(CNC(=O)c2cccnc2)C1.O=C(O)C(F)(F)F", "note": "(stereo not drawn)", "Percent Effect": -4.633}
{"smiles": "Cc1cc(C2CCCN(C(=O)COc3ccc(F)cc3)C2)n[nH]1", "note": "(stereo not drawn)", "Percent Effect": -12.08}
{"smiles": "COCC(=O)N1CCC2(CC1)CN(c1ncccn1)CCO2", "Percent Effect": -1.945}
{"smiles": "CN(Cc1cccc(F)c1)C(=O)c1ccncc1Cl", "Percent Effect": -2.45}
{"smiles": "Cc1ccc(N2CC[C@@H]3O[C@@H](COCc4cccnc4)CC[C@@H]32)nn1.O=C(O)C(F)(F)F.O=C(O)C(F)(F)F", "Percent Effect": 4.893}
{"smiles": "COc1ccc(C(=O)N2CCN(C(=O)Cn3nccc3C)CC2)cc1", "Percent Effect": 4.431}
{"smiles": "CN(Cc1ccco1)C(=O)CN1CCOC(Cn2cncn2)C1", "note": "(stereo not drawn)", "Percent Effect": 96.26}
{"smiles": "COc1ccnc(NC(=O)c2cnccn2)c1", "Percent Effect": 0.1681}
{"smiles": "COCCC1(CNC(=O)NCC2CCC2)CCC1", "Percent Effect": -13.86}
{"smiles": "CNC(=O)c1cccc(NC(=O)c2ccnc(N(C)C)c2)c1C", "Percent Effect": -1.756}
{"smiles": "CCc1c(C)nc(C2CCCN2C(=O)c2cc(C)no2)nc1O", "note": "(stereo not drawn)", "Percent Effect": 101.8}
{"smiles": "Cc1csc(-c2cccc(NC(=O)NCC(C)(C)C(N)=O)c2)n1", "Percent Effect": 1.71}
{"smiles": "CCCn1nc2c(cc1=O)CN(CC(=O)N(C)c1nccs1)CC2", "Percent Effect": -22.84}
